Bioassay records from PubChem.
Sfp PPTase inh: qHTS Assay for Inhibitors of Bacillus subtilis Sfp phosphopantetheinyl transferase (PPTase); 4'-phosphopantetheinyl transferase ffp (Bacillus subtilis), Q9F4F7; Biochemical Sfp PPTase activity, qHTS; Potency, µM, without a hit: largest response in the series, negative = inhibition, actives largely listed as inhibitors; 310,000 tested, 3.5% active; AID 1490, 2009;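 further: the enzyme is Sfp with the accession as filed and its product quenches rhodamine fluorescence; 0% = enzyme reaction without inhibitor and -100% = no enzyme wells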
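After 15 min at room temperature with compound, 15 nM Sfp received 5 uM rhodamine-CoA plus 12.5 uM BHQ-2-ybbR (50 mM Hepes pH 7.6, 10 mM MgCl2). Rate came from the fluorescence difference over 30 min, ex 525/em 598 nm.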
G9a inh: qHTS Assay for Inhibitors of Histone Lysine Methyltransferase G9a. Histone-lysine N-methyltransferase EHMT2 (Homo sapiens), Q96KQ7. Potency, µM (doses to about 102 µM), inactives show at the top dose activity, negative = inhibition, actives largely listed as inhibitors. AID 504332, 2011. 350,000 tested, 8.8% active. G9a H3K9 monomethylation, AlphaScreen, 2 h; further: on the % scale 0 is the no-effect control and ±100 the full control effect; nearly all actives have a fitted effect of over 75% in size
Target sequence (Q96KQ7 913-1193 limits assumed): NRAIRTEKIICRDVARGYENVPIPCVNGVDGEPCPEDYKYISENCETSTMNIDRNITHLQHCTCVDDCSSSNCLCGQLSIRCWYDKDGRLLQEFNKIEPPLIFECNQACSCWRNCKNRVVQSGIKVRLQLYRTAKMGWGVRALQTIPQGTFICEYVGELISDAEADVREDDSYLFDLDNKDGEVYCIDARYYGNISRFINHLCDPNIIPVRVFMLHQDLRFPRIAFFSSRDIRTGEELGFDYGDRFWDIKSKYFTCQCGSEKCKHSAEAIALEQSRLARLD
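Quantitative HTS format: methyltransferase activity on a biotin-tagged H3K9 peptide is measured by AlphaScreen, using a rabbit anti-monomethyl-H3K9 antibody with streptavidin donor and anti-IgG acceptor beads. Final levels are 20 nM enzyme, 500 nM peptide, 20 uM SAM; 2 h RT.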
ALOX12 inh: Primary qHTS assay for inhibitors of human arachidonate 12S-lipoxygenase (ALOX12): Round 2; Polyunsaturated fatty acid lipoxygenase ALOX12 (Homo sapiens), P18054; purified 12hLO, xylenol orange hydroperoxide absorbance; AID 1671190, 2021; 580,000 tested, 1.1% active; Potency, µM (titrated, usually from 108 µM), for inactives: at the highest dose activity change, negative = inhibition, usual class: inhibitors; further: on the % scale 0 is the no-effect control and ±100 the full control effect
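Purified human 12hLO at 150 nM in 25 mM Hepes, 0.01% Triton X-100, pH 7.0, preincubated 15 min at room temperature with compound. Reaction started with 40 uM arachidonic acid, 30 min at room temperature. Hydroperoxide measured by Fe-xylenol orange, 573/405 nm absorbance ratio.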
BAZ2B inh: qHTS Assay for Inhibitors of BAZ2B; 360,000 tested, 4.4% active; AlphaScreen BAZ2B-H3K14Ac peptide displacement; Potency, µM (highest dose often 114 µM), for inactives: top-dose activity change, negative = inhibition, hits mostly inhibitors; Bromodomain adjacent to zinc finger domain protein 2B (Homo sapiens), Q9UIF8; further: on the % scale 0 is the no-effect control and ±100 the full control effect; nearly all actives have a fitted effect of over 60% in size
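BAZ2B 50 nM plus b-H3(5-23)K14Ac 50 nM, PBS pH 7.4/0.01% Tween-20, 30 min RT; compound added (max 110 uM), 30 min RT; streptavidin donor/Ni-chelate acceptor beads 10 ug/mL final, 20 min dark; AlphaScreen read.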
HP1b binding inh: HTS for Inhibitors of HP1-beta Chromodomain Interactions with Methylated Histone Tails; Potency, µM (highest dose often 114 µM), for the others: top-dose activity change, negative = inhibition, usual class: inhibitors; Chromobox protein homolog 1 (Homo sapiens), P83916; 390,000 tested, 0.56% active; AlphaScreen HP1-beta / biotin-H3K9me3 peptide binding; AID 540317, 2011; further: nearly all actives have a fitted effect of over 70% in size
Target sequence (P83916 whole entry, looked up): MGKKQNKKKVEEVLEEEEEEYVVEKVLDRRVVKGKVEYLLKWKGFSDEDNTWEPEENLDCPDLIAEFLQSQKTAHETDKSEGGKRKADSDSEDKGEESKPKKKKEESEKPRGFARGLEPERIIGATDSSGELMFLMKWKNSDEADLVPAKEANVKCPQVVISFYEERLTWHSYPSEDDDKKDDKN
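Compound inhibition of the preformed complex between 50 nM HP1-beta and 50 nM biotinylated H3K9me3 peptide was read by AlphaScreen. Buffer was PBS pH 7.4 with 0.01% Tween-20. Incubations ran 30 min at room temperature, with 10 ug/mL donor/acceptor beads.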
JMJD2A Tudor: qHTS Assay for Inhibitors of JMJD2A-Tudor Domain | AlphaScreen JMJD2A-Tudor / H3K4me3 peptide binding | Potency, µM (titrated, usually from 114 µM), inactives show top-dose activity change, negative = inhibition, hits mostly inhibitors | 390,000 tested, 4.4% active; further: on the % scale 0 is the no-effect control and ±100 the full control effect; nearly all actives have a fitted effect of over 50% in size
Active calls of the source: *; ? = inconclusive; . = not tested or not shown; [ ] = dose if it differs, or a comment. In the library only some 8.7% were active in any assay of this set; here they are far more common. The call rests on the fitted dose curve; in most records, active means well fitted curve in the direction sought with a large enough effect; inconclusive means small, poorly fitted or top-dose-only effect, or another doubt; inactive means no such curve, though single readings can be large; an effect the other way counts as inactive or inconclusive. Potency means the concentration at half of the fitted maximal effect.

SMILES	Sfp PPTase inh	G9a inh	ALOX12 inh	BAZ2B inh	HP1b binding inh	JMJD2A Tudor
CC(=O)Oc1c(S(=O)(=O)c2ccc(C)cc2)c(C)nn1-c1ccccc1	11.5%	11.2µM*	?	-21.9%	26.4%	-30.6%
CS(=O)(=O)Cc1ccc(C(=O)NCC2(N3CCCCC3)CCCCC2)cc1	19.3%	12.0%	33.0%	3.6%	26.8%	0.4%
COc1ccc(OC)c(-n2c(-c3ccc(O)cc3O)n[nH]c2=S)c1	89.1µM*	.	?	-7.6%	9.6%	3.98µM*
Cc1cc(/C=N/n2cnnc2)c(O)c([N+](=O)[O-])c1	-3.8%	-0.5%[59 µM]	-10.6%	?	4.2%	-7.3%
N#Cc1ccc(NC(=O)Cn2nc3c(N4CCCC4)nc4ccccc4n3c2=O)cc1	.	.	-19.7%	.	.	.
COc1ccc(/C=N/Nc2cc(=O)n(C)c(=O)n2C)cc1OC	89.1µM*	-30.4%[59 µM]	2.6%	-17.2%	24.9%	-12.1%
O=C(NCC12CC3CC(CC(C3)C1)C2)c1ccc(Cl)c([N+](=O)[O-])c1	.	.	-4.1%	.	.	.
COc1ccc(-c2cc(C(F)(F)F)nc(NCc3ccccc3)n2)cc1	.	186.6%[59 µM]	-18.5%	174.5%	204.9%	115.0%
O=C(NCCc1ccccn1)[C@@H]1C[C@@H](c2ccc(F)cc2)N(CCOc2ccccc2)C1	.	.	-3.9%[176 µM]	.	.	.
O=C1CCCC(O)=C1N=Nc1cccc(C(=O)O)c1	-22.8%	28.2µM*	?	.	-25.6%	89.1µM*
COc1ccc(N2CCN(Cc3csc(C)c3-c3ccc(C)cc3)CC2)cc1	-21.4%	11.2µM*	?	28.2µM*	35.5µM*	12.6µM*
O=C1OC(C(=O)Nc2cnc3ccccc3c2)Cc2ccccc21 (centres undefined)	.	.	4.0%	.	.	.
Cc1nn(-c2ccccc2)c(OC(=O)C(C)C)c1Sc1ccccc1	.	1.58µM*	?	-7.2%	12.2%	?
Cc1ccnc(SCC(=O)c2ccc(Br)s2)n1	79.4µM*	17.8µM*	-16.5%	-35.4%	50.0%	11.1%
O=C(CC1=NC2(CCCC2)Cc2ccccc21)N1CCOCC1	-18.1%	?	?	50.1µM*	-2.2%	?
Oc1ccc(CN2CC(CNc3ccccc3)C3(C2)CN(c2ccccc2)C3)cc1 (centres undefined)	.	.	63.1µM*	.	.	.
Cc1cc(=O)[nH]c(N/N=C/C=C/c2ccccc2)n1	-12.0%	33.8%	8.6%	0.8%	18.6%	-28.5%
CCOC(=O)c1[nH]c(C)c(C(=O)NCc2ccc(C)cc2)c1C	1.5%	-3.0%	348.3%	-6.1%	17.7%	-3.6%
COc1cccc(-c2n[nH]c3c2CCC3)c1	15.0%	7.9%	1.0%	-21.4%	21.1%	-14.7%
CCn1c(-c2csc3c2CCC(C)C3)n[nH]c1=S (centres undefined)	-1.8%	6.31µM*	?	-30.4%	-10.3%	35.5µM*
C/C(=N/NS(=O)(=O)c1ccc(Cl)cc1)c1cccc(O)c1	7.3%	19.2%[59 µM]	0.0%	0.8%	16.6%	-6.2%
O=C(c1ccc(F)cc1)N1CC[C@H](c2nc3ccc(F)cc3[nH]2)C1	.	.	-3.2%[176 µM]	.	.	.
COc1ccc2c(C)cc(N3CCN(c4ccc(F)cc4)CC3)nc2c1	?	-7.4%[59 µM]	-7.7%[57.4 µM]	-33.9%	9.8%	-24.3%
CC(=Nc1ccccc1)C1=C(O)CSC1=O	?	50.1µM*	3.4%	?	-5.3%	-17.8%
O=C(CCc1c[nH]c2ccccc12)OCc1cccc([N+](=O)[O-])c1	3.8%	39.8µM*	-1.6%	?	?	?
CCN(CC)c1ccc(NC(=O)Nc2cccc3ccccc23)cc1	-21.2%	3.16µM*	.	?	-10.3%	-24.1%
